# Source: PubChem BioAssay AID1508601 (ICCB-Longwood Screening Facility, Harvard Medical School, 2020)
# Out of some 5,700 compounds screened, about 85 (1%) were called active. No stated cut-off is given here; in the data, active means p53-positive nuclei above about 36% (passing the limit was not always enough); inactive means the rest. Many of the other results were omitted from the sample, so actives are more common in it than they were.
# Key:
# [1] = p53 stabilisation in HPV-positive human cells, imaging, p53-positive nuclei imaging, 24 h, 48 h (AID 1508601); conditions: 24/48 h
# [2] = target: Cellular tumor antigen p53 (Homo sapiens) (UniProt P04637); assay: as above; conditions: 24/48 h, stronger effect = higher value
# Chain of Cellular tumor antigen p53 (Homo sapiens) (P04637 whole entry, looked up): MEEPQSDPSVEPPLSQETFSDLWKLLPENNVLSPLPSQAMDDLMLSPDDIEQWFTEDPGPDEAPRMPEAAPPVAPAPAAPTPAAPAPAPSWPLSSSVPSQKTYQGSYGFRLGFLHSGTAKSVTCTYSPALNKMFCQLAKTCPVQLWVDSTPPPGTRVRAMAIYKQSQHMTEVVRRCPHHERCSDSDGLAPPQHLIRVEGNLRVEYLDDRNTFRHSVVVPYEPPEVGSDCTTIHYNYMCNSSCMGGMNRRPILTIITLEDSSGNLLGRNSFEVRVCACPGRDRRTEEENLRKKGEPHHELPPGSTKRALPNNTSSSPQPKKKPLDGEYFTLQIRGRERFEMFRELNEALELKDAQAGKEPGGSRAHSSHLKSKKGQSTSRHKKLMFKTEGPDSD
# [3] = measured here: cell number at 24 h, concentration not given here
# [4] = measured here: cell number at 48 h, concentration not given here
# [5] = measured here: p53 positive nuclei at 24 h, concentration not given here
# [6] = measured here: cell number at 24 h, Library stock concentration: 80 uM
# [7] = measured here: cell number at 24 h, Library stock concentration: 400 uM
# [8] = measured here: cell number at 24 h, Library stock concentration: 2 mM
# [9] = measured here: cell number at 24 h, Library stock concentration: 10 mM
# [10] = measured here: cell number at 48 h, Library stock concentration: 80 uM
# [11] = measured here: cell number at 48 h, Library stock concentration: 400 uM
# [12] = measured here: cell number at 48 h, Library stock concentration: 2 mM
# [13] = measured here: cell number at 48 h, Library stock concentration: 10 mM
# [14] = Library stock concentration: 80 uM
# [15] = Library stock concentration: 400 uM
# [16] = Library stock concentration: 2 mM
# [17] = Library stock concentration: 10 mM
# [18] = measured here: p53 positive nuclei at 24 h, Library stock concentration: 80 uM
# [19] = measured here: p53 positive nuclei at 24 h, Library stock concentration: 400 uM
# [20] = measured here: p53 positive nuclei at 24 h, Library stock concentration: 2 mM
# [21] = measured here: p53 positive nuclei at 24 h, Library stock concentration: 10 mM
# [22] = measured here: cell number at 24 h, Library stock concentration: 3.33 mM
# [23] = measured here: cell number at 48 h, Library stock concentration: 3.33 mM
# [24] = Library stock concentration: 3.33 mM
# [25] = measured here: p53 positive nuclei at 24 h, Library stock concentration: 3.33 mM
smiles,measurement,setting,value
CCCCCCCCNC(=O)Cc1c(C)n(C(=O)c2ccc(Cl)cc2)c2ccc(OC)cc12,"nuclei count, normalised",[1]; [3],104%
same,"nuclei count, normalised",[1]; [4],112%
same,"p53-positive nuclei, normalised",[2]; concentration not given here,0.0988% (inactive)
same,"p53-positive nuclei, normalised",[2]; [5],-0.0319%
O=C1CCCc2occ(C(=O)N3CCc4[nH]nc(C5CCC5)c4C3)c21,"nuclei count, normalised",[1]; [3],110%
same,"nuclei count, normalised",[1]; [4],114%
same,"p53-positive nuclei, normalised",[2]; concentration not given here,-0.00738% (inactive)
same,"p53-positive nuclei, normalised",[2]; [5],-0.086%
OCCCCCNc1nccc(-c2cnn(-c3ccccc3F)c2)n1,"nuclei count, normalised",[1]; [3],112%
same,"nuclei count, normalised",[1]; [4],73.8%
same,"p53-positive nuclei, normalised",[2]; concentration not given here,0.562% (inactive)
same,"p53-positive nuclei, normalised",[2]; [5],-0.0884%
OCCCNc1cc(-c2ccnc(Nc3cccc(Cl)c3)n2)ccn1,"nuclei count, normalised",[1]; [6],46%
same,"nuclei count, normalised",[1]; [7],37.5%
same,"nuclei count, normalised",[1]; [8],37%
same,"nuclei count, normalised",[1]; [9],36.9%
same,"nuclei count, normalised",[1]; [10],28.8%
same,"nuclei count, normalised",[1]; [11],20.8%
same,"nuclei count, normalised",[1]; [12],22.2%
same,"nuclei count, normalised",[1]; [13],23.8%
same,"p53-positive nuclei, normalised",[2]; [14],75.9% (active)
same,"p53-positive nuclei, normalised",[2]; [15],41.8% (inactive)
same,"p53-positive nuclei, normalised",[2]; [16],16.5% (inactive)
same,"p53-positive nuclei, normalised",[2]; [17],8.11% (inactive)
same,"p53-positive nuclei, normalised",[2]; [18],23.9%
same,"p53-positive nuclei, normalised",[2]; [19],2.63%
same,"p53-positive nuclei, normalised",[2]; [20],2.24%
same,"p53-positive nuclei, normalised",[2]; [21],1.34%
OCCCCCNc1nccc(-c2cnn(-c3ccc(F)cc3)c2)n1,"nuclei count, normalised",[1]; [3],103%
same,"nuclei count, normalised",[1]; [4],103%
same,"p53-positive nuclei, normalised",[2]; concentration not given here,-0.0141% (inactive)
same,"p53-positive nuclei, normalised",[2]; [5],0.508%
NC(=Nc1ccc(F)cc1)NO,"nuclei count, normalised",[1]; [3],101%
same,"nuclei count, normalised",[1]; [4],95.3%
same,"p53-positive nuclei, normalised",[2]; concentration not given here,0.0683% (inactive)
same,"p53-positive nuclei, normalised",[2]; [5],-0.0286%
O=C(C=Cn1cnc(-c2cc(C(F)(F)F)cc(C(F)(F)F)c2)n1)N1CC(F)(F)C1,"nuclei count, normalised",[1]; [22],66.2%
same,"nuclei count, normalised",[1]; [23],53%
same,"p53-positive nuclei, normalised",[2]; [24],0.0748% (inactive)
same,"p53-positive nuclei, normalised",[2]; [25],-0.238%
O=C(O)CCC/C=C\C[C@H]1C(=O)C[C@@H](O)[C@@H]1/C=C/[C@@H](O)CCc1ccccc1,"nuclei count, normalised",[1]; [3],102%
same,"nuclei count, normalised",[1]; [4],107%
same,"p53-positive nuclei, normalised",[2]; concentration not given here,0.0806% (inactive)
same,"p53-positive nuclei, normalised",[2]; [5],0.0378%
Cc1nn(C)cc1-c1ccnc(N2CCCC(c3nc4c(C)cccc4[nH]3)C2)n1 (stereo not drawn),"nuclei count, normalised",[1]; [3],103%
same,"nuclei count, normalised",[1]; [4],106%
same,"p53-positive nuclei, normalised",[2]; concentration not given here,-0.267% (inactive)
same,"p53-positive nuclei, normalised",[2]; [5],-0.151%
CC1(C)S[C@@H]2C(NC(=O)C(C(=O)O)c3ccccc3)C(=O)N2C1C(=O)O (stereo partly drawn),"nuclei count, normalised",[1]; [22],119%
same,"nuclei count, normalised",[1]; [23],111%
same,"p53-positive nuclei, normalised",[2]; [24],-0.208% (inactive)
same,"p53-positive nuclei, normalised",[2]; [25],-0.327%
CC(C)c1nn(-c2c(Cl)cccc2Cl)c2nc(Cc3ccc(OCCO)cc3)[nH]c(=O)c12,"nuclei count, normalised",[1]; [6],64.8%
same,"nuclei count, normalised",[1]; [7],36%
same,"nuclei count, normalised",[1]; [8],26.2%
same,"nuclei count, normalised",[1]; [9],26.4%
same,"nuclei count, normalised",[1]; [10],50.6%
same,"nuclei count, normalised",[1]; [11],25.1%
same,"nuclei count, normalised",[1]; [12],17.9%
same,"nuclei count, normalised",[1]; [13],18.4%
same,"p53-positive nuclei, normalised",[2]; [14],27.9% (inactive)
same,"p53-positive nuclei, normalised",[2]; [15],67% (active)
same,"p53-positive nuclei, normalised",[2]; [16],32.9% (inactive)
same,"p53-positive nuclei, normalised",[2]; [17],34.7% (inactive)
same,"p53-positive nuclei, normalised",[2]; [18],18.6%
same,"p53-positive nuclei, normalised",[2]; [19],19.1%
same,"p53-positive nuclei, normalised",[2]; [20],6.59%
same,"p53-positive nuclei, normalised",[2]; [21],4.85%
COc1cc(OC)c2c(=O)[nH]c(-c3cc(C)c(OCCO)c(C)c3)nc2c1,"nuclei count, normalised","[1]; measured here: cell number at 24 h, Library stock concentration: 46 uM",114%
same,"nuclei count, normalised","[1]; measured here: cell number at 24 h, Library stock concentration: 278 uM",107%
same,"nuclei count, normalised","[1]; measured here: cell number at 24 h, Library stock concentration: 1.67 mM",118%
same,"nuclei count, normalised",[1]; [22],108%
same,"nuclei count, normalised",[1]; [9],109%
same,"nuclei count, normalised","[1]; measured here: cell number at 48 h, Library stock concentration: 46 uM",111%
same,"nuclei count, normalised","[1]; measured here: cell number at 48 h, Library stock concentration: 278 uM",108%
same,"nuclei count, normalised","[1]; measured here: cell number at 48 h, Library stock concentration: 1.67 mM",107%
same,"nuclei count, normalised",[1]; [23],103%
same,"nuclei count, normalised",[1]; [13],108%
same,"p53-positive nuclei, normalised",[2]; Library stock concentration: 46 uM,0.0206% (inactive)
same,"p53-positive nuclei, normalised",[2]; Library stock concentration: 278 uM,0.323% (inactive)
same,"p53-positive nuclei, normalised",[2]; Library stock concentration: 1.67 mM,0.07% (inactive)
same,"p53-positive nuclei, normalised",[2]; [24],0.152% (inactive)
same,"p53-positive nuclei, normalised",[2]; [17],-0.223% (inactive)
same,"p53-positive nuclei, normalised","[2]; measured here: p53 positive nuclei at 24 h, Library stock concentration: 46 uM",-0.102%
same,"p53-positive nuclei, normalised","[2]; measured here: p53 positive nuclei at 24 h, Library stock concentration: 278 uM",0.166%
same,"p53-positive nuclei, normalised","[2]; measured here: p53 positive nuclei at 24 h, Library stock concentration: 1.67 mM",-0.00477%
same,"p53-positive nuclei, normalised",[2]; [25],0.0179%
same,"p53-positive nuclei, normalised",[2]; [21],-0.153%
